Compound activity as filed in PubChem.
HSP90 inh: blocks HSP90-mediated luciferase refolding in reticulocyte lysate | Rabbit reticulocyte lysate, luciferase refolding luminescence, 3 h | inhibition, % at 5.6 µM | 290,000 compounds, 0.91% hits | AID 1789;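 active = inhibition above the screen-wide mean plus 3 SD, computed separately per campaign, cut at about 16% in these data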;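 note: 0% = DMSO wells and 100% = 60 µM geldanamycin wells; inhibitors lower the luminescence because luciferase stays unfolded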
HSF1 inh: HSF1 inhibition; NIH3T3-HGL HSE-luciferase, MG132-induced, luminescence 8 h; stronger effect = lower value; activity change, negative = inhibition, % at 7.5 µM (by protocol); 300,000 compounds, 0.77% hits;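 active = more than half of replicate wells show activity change below -50%, luminescence cut by over half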;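 note: luciferase reports HSF-1 transcriptional activity via heat shock element; 0% = median of DMSO wells and -100% = zero luminescence signal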
TWEAK Fn14 block: inhibitors of TWEAK-Fn14 interaction signaling; TWEAK-stimulated Fn14 reporter cells, luciferase luminescence, 8 h; inhibition, % at 10 µM; 360,000 compounds, 2% hits; AID 1159606; in the data active = inhibition above about 50%
HSF-1 act: increases HSF-1 driven luciferase reporter signal | NIH3T3-HGL HSF-1 luciferase reporter, MG132, 8 h; 100% = twice DMSO control signal | activation, % at 9 µM | 300,000 compounds, 1.7% hits;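 active = mean replicate activation of at least 50% with a set share of replicates each reaching 50%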;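 note: 0% = median of the neutral control wells and 100% = twice that signal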
EBV LMP1 NFkB: inhibitors of Epstein-Barr LMP1-induced NF-kappaB reporter; AID 504558; 350,000 compounds, 0.69% hits; LMP1-induced NF-kappaB luciferase reporter cells, luminescence; inhibition, % at 12.5 µM; in the data active = inhibition above about 41%;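 note: 0% = neutral control wells and 100% = reference inhibitor control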
TROY signal inh: blocks TROY-dependent signaling in reporter cells; Q293 LMP1-TROYcd NF-kB luciferase reporter, 4 h; 360,000 compounds, 0.98% hits; inhibition, % at 10 µM;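 active = compounds whose plate-normalised and pattern-corrected inhibition of the luciferase reporter signal at the single screening dose is 50% or more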
HSP90 inh confirm: confirmation of HSP90 inhibitors. shares compounds with HSP90 inh. rabbit reticulocyte lysate, luciferase refolding luminescence, 3 h. inhibition, % at 5.9 µM. 2,300 compounds, 64% hits; in the data active = inhibition above about 18%;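 note: 0% = vehicle wells and 100% = reference inhibitor wells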
luciferase ctr: counter-screen for HSP90 inhibitors: inhibitors of firefly luciferase. shares compounds with HSP90 inh. purified native firefly luciferase, luminescence. inhibition, % at 5.9 µM. 2,300 compounds, 48% hits. AID 1847;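 active = inhibition above the mean inhibition of all tested sample wells plus 3 SD, cut at about 10% in these data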;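 note: 0% = DMSO with luciferase and 100% = wells lacking luciferase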
Target sequence (P08659 whole entry, looked up): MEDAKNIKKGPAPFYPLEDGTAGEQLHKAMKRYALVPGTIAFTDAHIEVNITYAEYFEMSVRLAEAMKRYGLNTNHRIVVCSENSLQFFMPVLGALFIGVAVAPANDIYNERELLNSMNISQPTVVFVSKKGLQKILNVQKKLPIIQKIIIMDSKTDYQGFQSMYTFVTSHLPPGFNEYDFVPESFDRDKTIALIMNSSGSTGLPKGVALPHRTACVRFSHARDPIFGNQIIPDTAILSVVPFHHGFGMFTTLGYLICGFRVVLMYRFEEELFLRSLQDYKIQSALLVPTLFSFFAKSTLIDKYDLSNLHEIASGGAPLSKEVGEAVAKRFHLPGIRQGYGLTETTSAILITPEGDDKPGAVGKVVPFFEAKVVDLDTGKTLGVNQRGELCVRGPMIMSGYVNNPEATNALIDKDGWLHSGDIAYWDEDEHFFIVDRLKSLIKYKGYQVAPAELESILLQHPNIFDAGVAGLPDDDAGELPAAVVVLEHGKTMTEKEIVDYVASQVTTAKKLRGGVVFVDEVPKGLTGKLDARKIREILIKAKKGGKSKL
* marks the source's active call; other numbers are inactive results; x = no result shown. An excerpt weighted towards active compounds, which were near 4.7% of everything screened.

SMILES	HSP90 inh	HSF1 inh	TWEAK Fn14 block	HSF-1 act	EBV LMP1 NFkB	TROY signal inh	HSP90 inh confirm	luciferase ctr
CCCCn1c(NC(=O)c2ccc(Br)o2)c(S(=O)(=O)c2ccccc2)c2nc3ccccc3nc21	34*	x	74*	x	7	71*	3	-6
Cc1csc(-c2cc(C(=O)NCc3ccc(F)cc3)n[nH]2)c1	x	x	5	x	x	-10	x	x
COc1ccc(-c2cn3c(C)c(C(=O)Nc4cccc(C)n4)sc3n2)cc1	77*	9	31	6	3	3	73*	7
CC1CCCN(C(=O)CSc2nnc(-c3c[nH]c4ccccc34)o2)C1 (stereo not given)	38*	13	-13	25	-7	-32	-5	-17
Cc1[nH]n(C(N)=S)c(=O)c1N=Nc1ccc([N+](=O)[O-])cc1Cl	18*	2	-20	25	3	-33	-2	-19
O=C(Nc1cccc(-c2csc(Nc3ccccc3)n2)c1)c1cc([N+](=O)[O-])cc(C(F)(F)F)c1	-6	-2	10	13	-18	10	x	x
O=C1C[C@@H]2C(=O)N(c3ccccc3)C(=O)[C@@H]2[C@@H]2CN(S(=O)(=O)c3ccccc3)[C@@H](c3ccccc3)[C@H]12	x	x	4	x	x	7	x	x
Cc1[nH]c2ccccc2c1/C=N/Nc1nncn1N	78*	x	-27	x	-8	-24	-10	-37
C=COC(=O)CSc1nc(-c2cccs2)ccc1C#N	33*	x	-36	x	-21	-53	-3	-13
Cc1ccc(NC(=O)COC(=O)c2ccco2)cc1S(=O)(=O)N1CCCCC1	x	x	-7	x	-6	6	x	x
CCOC(=O)C1CCCN(C(=O)c2cccnc2Oc2ccccc2)CC1 (stereo not given)	x	x	5	x	x	3	x	x
O=C(Nc1ccc(Oc2ccccc2)nc1)[C@H]1O[C@@H](n2ccc(=O)[nH]c2=O)[C@H](O)[C@@H]1O	x	x	9	x	x	0	x	x
COc1ccc(NC(=S)NNc2ccc(C(=O)O)cc2)cc1	21*	-1	58*	31	-10	19	42*	38*
CC(C)(C)c1ccc(C(=O)NC(=S)Nc2sc3c(c2C#N)CCC3)cc1	5	-43	-49	-37	-11	19	x	x
Clc1ccc(-n2ncc3c(N4CCCCCC4)ncnc32)cc1	63*	-89*	105*	-90	41*	92*	83*	86*
CC(C)Oc1ccc(/C(O)=C2/C(=O)C(=O)N(Cc3cccnc3)C2c2ccco2)cc1 (stereo not given)	20*	-34	13	-47	8	-6	3	15*
Cc1cc(=O)n(-c2ccc(O)cc2)[nH]1	18*	7	10	16	4	-4	-2	-4
COc1ncnc2c1ncn2CCCN1CCN(C(=O)C2CC2)CC1	x	x	-8	x	-2	6	x	x
O=C(Nc1ccc2c(c1)OCCO2)Nc1ccc2c(c1)OCO2	19*	15	51*	27	-5	-13	41*	30*
COc1ccc(/C=N/Nc2nc(-c3cccc(S(=O)(=O)N4CCCC4)c3)cs2)cc1OC	-3	12	13	0	15	17	x	x
CNc1nnc(-c2ccc(N(C)C)cc2)s1	20*	x	62*	x	23	16	47*	37*
O=C(Nc1nc2ccccc2s1)c1ccc(OCC2CCCO2)cc1 (stereo not given)	19*	5	93*	13	7	78*	39*	33*
Cn1nc(NC(=O)C(F)(F)F)c2ncc(-c3ccccc3)nc21	x	x	-25	x	-6	-24	x	x
Cc1ccc(-n2c(-c3cnccn3)n[nH]c2=S)c(Br)c1	1	-8	-9	-1	2	7	x	x
COc1ccc(-c2cc(C(=O)N3CCOCC3)no2)cc1	37*	-4	65*	10	29	41	50*	32*
COc1ccc(-c2ccc(CN3C(C(C)C)C(=O)N(Cc4cn(CC5CCCCC5)nn4)CCS3(=O)=O)cc2)cc1OC (stereo not given)	x	x	26	x	13	17	x	x
CCc1nc2c(OCc3ccc(Cl)cc3)cccn2c1N(C)C(=O)c1ccc(C)cc1	x	x	2	x	x	3	x	x
O=C(NCCc1ccccc1)c1ccc2c(c1)OCO2	76*	-18	94*	-5	49*	70*	83*	78*
CCC1COCCS(=O)(=O)N1Cc1ccccc1F (stereo not given)	-2	-2	8	-10	3	15	x	x
